# Source: PubChem BioAssay
# The list is not random: actives were taken first. Their share in the collection is about 1.7%.
# TRPML1 agonist – qHTS for Agonists of the Human Mucolipin Transient Receptor Potential 1 (TRPML1). Mucolipin-1 (Homo sapiens), Q9GZU1. TRPML1-expressing cells, Ca2+ dye fluorescence, FDSS. activation, % (concentration not given with the values). hit rate 0.12% among 410,000; in the data active = activation above about 50%; inconclusive = mostly about 30% to 49%; note: 0% is about no effect
#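 Agonist activity was taken from a 110 s kinetic Ca2+ dye read on the FDSS after pinning compounds onto TRPML1-DL cells. The cells were seeded at 1,500/well with Tet inducer, incubated about 16 h, then dye-loaded at room temperature.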
# TRPML1 blocker – qHTS for Inhibitors of the Human Mucolipin Transient Receptor Potential 1 (TRPML1); TRPML1-inducible cells, Ca2+ dye fluorescence, FDSS; hits give low values; inhibition of EC80 agonist-evoked calcium signal; activity change, negative = inhibition, % (test concentration not listed); hit rate 0.02% among 390,000; in the data active = activity change below about -50%; inconclusive = between about -30% and that limit;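 note: stimulus is agonist 54-4 at its EC80 concentration; % is set by controls: 0 for no effect and ±100 for the full control effect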
#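 Tet-induced TRPML1-DL cells loaded with Ca8 no-wash calcium dye were read kinetically on FDSS. Compound addition was followed by EC80 agonist 54-4 (4 uM final); inhibition was read over 110 s.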
# TRHR ag – qHTS for Small Molecule Agonists and Allosteric Enhancers of Human TRH Receptor: Primary Screen for Agonists; Thyrotropin-releasing hormone receptor (Homo sapiens), P34981; TRHR cells, calcium flux fluo-8, FDSS agonist mode; activation, % at 2 µM; hit rate 0.18% among 360,000; AID 493084, 2011; in the data active = activation above about 30%; note: 0% is about no effect
#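 TRHR-expressing cells, plated overnight in medium with 10% serum, were loaded with fluo-8 calcium dye at room temperature. After a 10 s baseline, library compound was pin-added and calcium release was recorded kinetically (ex 480/em 530) as agonist response.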
# KCNH2 WT inh – qHTS for Inhibitors of KCHN2 3.1: Wildtype qHTS; U2OS, BacMam KCNH2, thallium flux FluxOr; hits give low values; AID 720551, 2013; hit rate 0.37% among 340,000; activity change, % at 1.84 µM;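 active = maximum activity change below -70%; inconclusive = maximum activity change between -70% and -50%; inactive = maximum activity change above -50%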; note: % is set by controls: 0 for no effect and ±100 for the full control effect
# Target sequence (Q12809 whole entry, looked up): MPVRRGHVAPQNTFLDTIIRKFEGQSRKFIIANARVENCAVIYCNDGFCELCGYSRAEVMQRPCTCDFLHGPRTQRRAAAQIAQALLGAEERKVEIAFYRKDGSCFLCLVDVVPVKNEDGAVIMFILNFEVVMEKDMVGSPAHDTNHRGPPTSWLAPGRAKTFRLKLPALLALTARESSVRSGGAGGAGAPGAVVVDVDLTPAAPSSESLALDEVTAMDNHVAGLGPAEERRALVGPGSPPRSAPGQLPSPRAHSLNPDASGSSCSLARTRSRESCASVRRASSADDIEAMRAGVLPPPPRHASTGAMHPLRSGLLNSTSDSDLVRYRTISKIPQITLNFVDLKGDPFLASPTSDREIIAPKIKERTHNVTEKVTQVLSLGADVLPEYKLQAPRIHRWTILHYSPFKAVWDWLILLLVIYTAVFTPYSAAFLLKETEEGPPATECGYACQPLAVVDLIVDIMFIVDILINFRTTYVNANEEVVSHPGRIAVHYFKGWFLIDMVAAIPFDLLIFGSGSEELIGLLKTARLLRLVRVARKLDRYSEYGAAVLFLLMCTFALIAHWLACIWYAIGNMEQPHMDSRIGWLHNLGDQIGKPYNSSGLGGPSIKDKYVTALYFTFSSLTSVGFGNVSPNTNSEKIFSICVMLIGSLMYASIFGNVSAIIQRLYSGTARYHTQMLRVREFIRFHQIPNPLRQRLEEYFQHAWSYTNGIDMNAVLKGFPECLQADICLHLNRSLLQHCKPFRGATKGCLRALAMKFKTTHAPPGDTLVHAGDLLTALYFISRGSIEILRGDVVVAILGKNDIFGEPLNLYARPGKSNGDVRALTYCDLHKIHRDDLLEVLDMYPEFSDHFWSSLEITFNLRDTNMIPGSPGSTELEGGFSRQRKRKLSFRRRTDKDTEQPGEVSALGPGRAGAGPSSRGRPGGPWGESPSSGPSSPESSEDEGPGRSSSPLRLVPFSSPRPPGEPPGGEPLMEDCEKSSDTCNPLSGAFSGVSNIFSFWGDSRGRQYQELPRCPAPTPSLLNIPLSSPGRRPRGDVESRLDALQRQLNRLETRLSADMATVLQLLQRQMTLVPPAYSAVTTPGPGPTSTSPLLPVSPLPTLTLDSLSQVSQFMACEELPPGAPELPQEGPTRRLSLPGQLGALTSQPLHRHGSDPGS
#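 U2OS cells were transduced with wild-type KCNH2 virus (2.03 x 10^8 / mL) for 4 h at room temperature, then cultured overnight at 37 C. Thallium flux was read with FluxOr dye. Rate constants were normalized to DMSO controls.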
# KCNH2 3.1 inh – qHTS for Inhibitors of KCHN2 3.1: Mutant qHTS | activity change, % (tested at about 1.8 µM) | Potassium voltage-gated channel subfamily H member 2, brain isoform KCNH2 3.1 (human) | hit rate 0.95% among 340,000 | U2OS KCNH2 3.1, thallium flux FluxOr; hits give low values;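 active = maximum activity change below -70%; inconclusive = maximum activity change from -70% to -50%; inactive = maximum activity change above -50%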;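 note: thallium influx rate constant from kinetic fluorescence after stimulation buffer; % is set by controls: 0 for no effect and ±100 for the full control effect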
#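 Thallium flux via FluxOr fluorescence (Red40 quencher, 45 min loading) in U2OS cells virally expressing the KCNH2 3.1 isoform (1.77 x 10^8 /mL virus, overnight at 37 C). Rate constants from 2-min kinetic reads post-stimulation, normalised to positive and negative controls.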
# TRHR PAM – qHTS for Small Molecule Agonists and Allosteric Enhancers of Human TRH Receptor: Primary Screen for Enhancers; AID 493056, 2011; Thyrotropin-releasing hormone receptor (Homo sapiens), P34981; hit rate 0.66% among 360,000; TRHR cells, fluo-8 calcium fluorescence, EC20 TRH enhancement; enhancement, % at 2 µM; in the data active = enhancement above about 30%; note: 0% is about no effect
#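 Enhancer read-out: after compound pinning and an initial kinetic agonist-mode read, an EC20 of TRH (10 nM final) was injected and fluo-8 calcium signal (Ex 480/Em 530) followed at 1 s/cycle for 100 cycles in TRHR-expressing cells.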
# * = called active by the depositor; u = inconclusive; x = no result shown.
SMILES,TRPML1 agonist,TRPML1 blocker,TRHR ag,KCNH2 WT inh,KCNH2 3.1 inh,TRHR PAM
CN(CC1CCCN(CCc2ccc(Cl)cc2)C1)C(=O)c1ccco1 (centres undefined),-0.8,-7.3,x,-37.1,-79.0*,x
CCOC(=O)c1sc(=S)n(C)c1NC(=O)c1ccccc1C,0.0,19.3,-0.1,-12.2,-5.3,12.9
O=C(Cn1cncn1)NCCC(c1ccccc1)c1ccccc1,-0.5,9.1,-0.2,-0.7,12.6,0.1
CSc1nc2ccc(S(=O)(=O)N3CCOCC3)cc2s1,-0.4,-12.6,0.1,4.1,-11.1,-8.0
O=C(N/N=C/c1ccc(Cl)cc1Cl)c1ccncc1,x,x,-2.0,-7.5,4.1,6.2
O=C(NNc1c(Cl)cc(Cl)cc1Cl)c1cccc([N+](=O)[O-])c1,-1.7,-17.4,0.1,2.3,-3.1,21.8
O=C(/C=C/c1ccc(Cl)c([N+](=O)[O-])c1)Nc1ccc(NC(=O)c2ccco2)cc1,1.9,17.3,0.9,-36.5,-119.4*,20.5
O=C(CCCc1ccccc1)N1CCN(c2ccc([N+](=O)[O-])cc2)CC1,0.6,22.8,0.1,-12.3,-41.8,3.5
OC(COc1ccc(Cl)cc1Cl)CN1CCc2ccccc2C1 (centres undefined),0.6,3.1,1.0,15.9,-72.0*,3.8
O=C(Nc1ccc(F)cc1)C(c1ccccc1)N1CCN(S(=O)(=O)c2ccc3ccccc3c2)CC1 (centres undefined),1.9,7.3,1.5,3.7,-27.8,4.6
COC(=O)c1c(NC(=O)COC(=O)CC(NC(C)=O)c2ccccc2)sc(C)c1C (centres undefined),-0.4,14.7,-0.2,-12.5,4.7,17.3
COc1cccc(Nc2nc(CN3CCOCC3)nc3sc4c(c23)CCCC4)c1,-0.3,-7.3,0.0,-134.5*,-6.5,1.5
Cc1ccccc1NC(=O)N1CCN(C/C=C/c2ccccc2)CC1,0.3,11.3,-0.6,26.2,-85.6*,2.4
Cc1ccc(-n2cc(CNCCCn3cccn3)c(-c3cccc(C)c3)n2)cc1,2.7,47.2,0.8,u,-81.3*,-0.9
CCN(CC(=O)NCC1CCCO1)S(=O)(=O)c1ccc(Cl)cc1 (centres undefined),0.2,-14.0,-0.2,-79.9*,1.5,5.3
COc1cccc(CN2CCN(Cc3cccc(Oc4ccccc4)c3)CC2)c1OC,-0.2,0.7,-0.5,5.6,3.0,31.5*
CN(C)c1ccc(/C=C2\C=Cc3ccccc32)c(Cl)c1,-0.2,x,x,x,x,x
COc1cc(CNCCc2ccc(S(N)(=O)=O)cc2)ccc1OCc1ccc(Cl)cc1,6.2,37.9,0.6,-31.2,-108.5*,3.0
Cc1ccc(S(=O)(=O)N(C)Cc2cc3cc(C)ccc3[nH]c2=O)cc1,-0.9,11.5,-0.4,-3.3,-117.1*,-0.4
COc1ccc(C(CNC(=O)c2ccc(S(=O)(=O)N3CC(C)CC(C)C3)cc2)N(C)C)cc1 (centres undefined),6.7,29.5,x,-82.5*,-10.8,x
CCN(CC)S(=O)(=O)c1cccc(C(=O)Nc2ccc(C#N)cc2)c1,0.5,-5.1,0.6,-0.3,-75.8*,-1.4
CCOC(=O)c1ccccc1NC(=O)CSc1nnc(CC)n2c1cc1occc12,0.8,20.7,-0.6,x,x,-5.0
CCN1CCN(Cc2c(O)ccc3oc(C)c(C(=O)Nc4cccc(Cl)c4C)c23)CC1,0.5,-6.7,1.9,x,x,-9.2
FC(F)(F)c1nc(N2CCCC2)ncc1-c1nnnn1-c1ccccc1,52.0*,-9.8,0.6,-11.9,-0.2,-2.9
C[C@@H]1CN([C@@H](C)CO)S(=O)(=O)c2ccc(C#CC(C)(C)O)cc2O[C@H]1CN(C)C(=O)C1CCCCC1,-0.5,-3.7,x,-11.9,-21.2,x
SMILES,TRPML1 agonist,TRPML1 blocker,TRHR ag,KCNH2 WT inh,KCNH2 3.1 inh,TRHR PAM
CCNC(=O)C1(C)CCN(C(=O)c2cccnc2SC)C1 (centres undefined),-0.5,x,x,x,x,x
CCc1nn(CC(=O)NCc2ccccc2Cl)c(=O)c2cc3ccccc3n12,-0.9,3.7,0.0,x,x,-2.4
CCOC(=O)CCCCCC(=O)Nc1ccc2c(c1)C(=O)N([C@H](C)CO)C[C@H](C)[C@@H](CN(C)S(C)(=O)=O)OCCCC[C@@H](C)O2,-0.7,22.3,x,13.0,14.4,x
CCCC(=O)Nc1nnc(SCc2cc(=O)c3ccc(C)cc3[nH]2)s1,2.4,-10.7,-0.6,x,x,-8.9
O=C(O)COc1ccccc1/C=N/NC(=O)Cc1ccccc1,0.0,23.1,0.6,4.5,-0.5,3.3
C=C(C)C1CC=C(C)/C(=N/NC(=O)c2cccc([N+](=O)[O-])c2)C1 (centres undefined),1.1,-12.4,-0.5,0.6,11.0,36.6*
CCOc1ccc2oc(C(=O)OCC(=O)N3C(C)CCCC3C)c(C)c2c1 (centres undefined),0.4,1.6,-0.1,-0.2,5.9,0.6
CCOc1ccc(N2C(=O)CC(N3CCN(c4ccc([N+](=O)[O-])cc4)CC3)C2=O)cc1 (centres undefined),-0.7,25.2,-0.2,-9.8,-90.9*,-3.7
O=C1/C(=C\c2cc(Cl)c(O)c(Cl)c2)SC(=S)N1Cc1ccccc1,109.5*,-11.3,188.1*,-36.6,-40.2,3.4
Cn1c2c(c3ccccc31)CCN(CCCCN1CCN(c3ccccc3)CC1)C2=O,2.1,-0.3,x,-78.0*,-109.4*,x
O=C1CN(C(=O)CN2CCN(S(=O)(=O)c3ccccc3)CC2)c2ccccc2N1,-0.8,-4.1,x,-17.5,7.6,x
CC(=O)NCC1(c2ccccc2)CCN(CCCC(=O)c2ccc(F)cc2)CC1,0.0,-6.6,x,38.8,-8.3,x
Cc1ccc(Cl)cc1NC(=O)Nc1cn(CC(C)C)c(=O)c2ccccc12,57.1*,1.5,-0.5,x,x,0.1
CCC(C)c1ccc(S(=O)(=O)Nc2cccnc2)cc1 (centres undefined),1.3,-3.9,0.2,3.2,-2.5,10.2
